Measurements taken from article PMC7862700, “An all-to-all approach to the identification of sequence-specific readers for epigenetic DNA modifications on cytosine”.

Columns and labels:
Assay in all cases: DAPPL (digital affinity profiling via proximity ligation, sequencing); 10 mM Tris-HCl pH 7.5, 50 mM NaCl, 1 mM DTT, 4% glycerol, room temperature, 30 min; GST-TFs on glutathione beads, 16-mer random dsDNA library, 0.1% formaldehyde crosslink after washing; high values mean tight binding
FLI1 = target: T1, FLI1 (Homo sapiens, UniProt Q01543 1-452); conditions: protein: recombinant; tags: N-terminal GST; dsDNA, one strand shown
T1 sequence: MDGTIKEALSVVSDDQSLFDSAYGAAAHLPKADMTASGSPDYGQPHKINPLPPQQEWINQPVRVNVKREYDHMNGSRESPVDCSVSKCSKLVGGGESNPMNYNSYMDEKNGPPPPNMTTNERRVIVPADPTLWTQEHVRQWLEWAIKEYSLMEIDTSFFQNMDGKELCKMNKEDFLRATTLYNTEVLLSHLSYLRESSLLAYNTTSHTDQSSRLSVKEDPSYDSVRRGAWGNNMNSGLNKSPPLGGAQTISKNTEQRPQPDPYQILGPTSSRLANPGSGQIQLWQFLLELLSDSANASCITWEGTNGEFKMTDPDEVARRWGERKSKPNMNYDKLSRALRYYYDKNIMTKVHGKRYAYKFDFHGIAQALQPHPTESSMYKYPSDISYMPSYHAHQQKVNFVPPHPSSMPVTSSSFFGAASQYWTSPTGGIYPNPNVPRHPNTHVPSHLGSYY
In short: (§1)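 A tag-only sample was pooled with DNA-barcoded human transcription factors that had been expressed in yeast as GST fusions and captured on glutathione beads. The pools were incubated for 30 min at room temperature with 200 nmole of a random double-stranded 16-mer DNA library in Tris/NaCl/DTT/glycerol buffer, then washed, crosslinked with 0.1% formaldehyde, proximity-ligated (BsaI/T4 ligase, 1 h, 37 °C), PCR-amplified and sequenced on an Illumina NextSeq500. Binding signal is each hexamer's read frequency for a factor divided by its frequency for the tag-only sample.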

ELK1 = target: T2, ELK1 (Homo sapiens, UniProt P19419 1-428); conditions: protein: recombinant; tags: N-terminal GST; dsDNA, one strand shown
T2 sequence: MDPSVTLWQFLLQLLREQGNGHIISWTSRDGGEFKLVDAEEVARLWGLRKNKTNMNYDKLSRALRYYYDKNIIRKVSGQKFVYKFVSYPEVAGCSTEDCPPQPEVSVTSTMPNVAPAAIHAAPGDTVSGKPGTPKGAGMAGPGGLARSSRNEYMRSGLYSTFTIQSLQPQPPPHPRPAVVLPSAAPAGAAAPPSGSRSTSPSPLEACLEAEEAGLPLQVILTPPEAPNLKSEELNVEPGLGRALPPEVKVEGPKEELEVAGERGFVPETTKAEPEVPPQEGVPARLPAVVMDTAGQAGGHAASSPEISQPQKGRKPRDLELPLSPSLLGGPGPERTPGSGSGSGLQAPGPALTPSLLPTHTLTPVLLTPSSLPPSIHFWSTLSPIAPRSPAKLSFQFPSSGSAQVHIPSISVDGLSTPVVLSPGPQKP
In short: as §1

GABPA = target: T3, GABPA (Homo sapiens, UniProt Q06546 1-454); conditions: protein: recombinant; tags: N-terminal GST; dsDNA, one strand shown
T3 sequence: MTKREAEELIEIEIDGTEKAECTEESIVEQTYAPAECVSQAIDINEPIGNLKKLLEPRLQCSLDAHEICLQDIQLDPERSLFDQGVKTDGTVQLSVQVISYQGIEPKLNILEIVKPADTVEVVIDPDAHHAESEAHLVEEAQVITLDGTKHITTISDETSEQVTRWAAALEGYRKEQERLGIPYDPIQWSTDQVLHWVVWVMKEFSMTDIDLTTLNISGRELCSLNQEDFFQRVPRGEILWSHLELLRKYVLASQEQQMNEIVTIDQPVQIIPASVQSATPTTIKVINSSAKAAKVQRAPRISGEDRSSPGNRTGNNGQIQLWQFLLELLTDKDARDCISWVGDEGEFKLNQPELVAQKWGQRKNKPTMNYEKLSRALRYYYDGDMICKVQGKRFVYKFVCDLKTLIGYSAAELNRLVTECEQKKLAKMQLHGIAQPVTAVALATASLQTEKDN
In short: as §1

ERG = target: T4, ERG (Homo sapiens, UniProt P11308 1-479); conditions: protein: recombinant; tags: N-terminal GST; dsDNA, one strand shown
T4 sequence: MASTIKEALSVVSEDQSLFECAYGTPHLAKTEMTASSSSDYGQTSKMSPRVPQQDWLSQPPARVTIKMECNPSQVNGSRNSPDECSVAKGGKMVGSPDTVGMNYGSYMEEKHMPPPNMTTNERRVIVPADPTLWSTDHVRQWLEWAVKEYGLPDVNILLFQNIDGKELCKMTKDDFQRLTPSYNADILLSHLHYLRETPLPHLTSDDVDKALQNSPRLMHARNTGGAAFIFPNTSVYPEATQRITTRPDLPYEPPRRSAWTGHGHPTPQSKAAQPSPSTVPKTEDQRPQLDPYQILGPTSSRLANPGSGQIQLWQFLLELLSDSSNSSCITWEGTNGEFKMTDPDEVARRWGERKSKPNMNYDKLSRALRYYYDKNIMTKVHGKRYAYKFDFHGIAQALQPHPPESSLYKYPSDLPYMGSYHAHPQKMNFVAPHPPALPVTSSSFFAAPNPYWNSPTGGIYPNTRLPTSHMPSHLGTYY
In short: as §1

ELF1 = ELF1 (Homo sapiens, UniProt P32519 1-619); conditions: protein: recombinant; tags: N-terminal GST; dsDNA, one strand shown
In short: as §1

EHF = target: T5, EHF (Homo sapiens, UniProt Q9NZC4 1-300); conditions: protein: recombinant; tags: N-terminal GST; dsDNA, one strand shown
T5 sequence: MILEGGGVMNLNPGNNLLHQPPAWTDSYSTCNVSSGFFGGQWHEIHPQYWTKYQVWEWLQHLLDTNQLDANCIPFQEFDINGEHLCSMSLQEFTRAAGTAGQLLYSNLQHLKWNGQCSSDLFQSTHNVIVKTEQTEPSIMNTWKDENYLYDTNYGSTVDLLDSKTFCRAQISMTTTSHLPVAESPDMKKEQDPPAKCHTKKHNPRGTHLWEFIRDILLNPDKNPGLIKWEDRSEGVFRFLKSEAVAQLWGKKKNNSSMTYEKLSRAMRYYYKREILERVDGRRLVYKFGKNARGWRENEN
In short: as §1

SPI1 = SPI1 (Homo sapiens, UniProt P17947 1-270); conditions: protein: recombinant; tags: N-terminal GST; dsDNA, one strand shown
In short: as §1

SPIB = SPIB (Homo sapiens, UniProt Q01892 1-262); conditions: protein: recombinant; tags: N-terminal GST; dsDNA, one strand shown
In short: as §1

ELK3 = target: T6, ELK3 (Homo sapiens, UniProt P41970 1-407); conditions: protein: recombinant; tags: N-terminal GST; dsDNA, one strand shown
T6 sequence: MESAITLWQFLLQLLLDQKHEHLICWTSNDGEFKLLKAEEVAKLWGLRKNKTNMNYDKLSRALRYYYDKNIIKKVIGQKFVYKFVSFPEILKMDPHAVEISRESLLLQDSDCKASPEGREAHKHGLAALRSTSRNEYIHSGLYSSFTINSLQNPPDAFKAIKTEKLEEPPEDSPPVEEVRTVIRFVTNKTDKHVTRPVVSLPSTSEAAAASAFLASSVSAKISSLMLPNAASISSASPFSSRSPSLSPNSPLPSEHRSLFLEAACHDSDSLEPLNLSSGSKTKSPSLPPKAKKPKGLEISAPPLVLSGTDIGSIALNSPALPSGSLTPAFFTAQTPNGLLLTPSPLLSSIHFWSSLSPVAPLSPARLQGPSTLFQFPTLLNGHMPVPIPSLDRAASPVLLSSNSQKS
In short: as §1

FEV = target: T7, FEV (Homo sapiens, UniProt Q99581 1-238); conditions: protein: recombinant; tags: N-terminal GST; dsDNA, one strand shown
T7 sequence: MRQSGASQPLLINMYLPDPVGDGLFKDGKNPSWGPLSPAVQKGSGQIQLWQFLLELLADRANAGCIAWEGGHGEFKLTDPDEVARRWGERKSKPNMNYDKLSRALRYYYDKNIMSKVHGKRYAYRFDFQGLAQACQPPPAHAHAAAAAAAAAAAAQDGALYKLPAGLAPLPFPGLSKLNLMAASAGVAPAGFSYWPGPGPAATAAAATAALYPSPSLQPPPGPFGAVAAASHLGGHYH
In short: as §1

ETV5 = ETV5 (Homo sapiens, UniProt P41161 1-510); conditions: protein: recombinant; tags: N-terminal GST; dsDNA, one strand shown
In short: as §1

HSF1 = HSF1 (Homo sapiens, UniProt Q00613 1-529); conditions: protein: recombinant; tags: N-terminal GST; chain copies: 3; dsDNA, one strand shown
In short: as §1

SPIC = target: T8, SPIC (Homo sapiens, UniProt Q8N5J4 1-248); conditions: protein: recombinant; tags: N-terminal GST; dsDNA, one strand shown
T8 sequence: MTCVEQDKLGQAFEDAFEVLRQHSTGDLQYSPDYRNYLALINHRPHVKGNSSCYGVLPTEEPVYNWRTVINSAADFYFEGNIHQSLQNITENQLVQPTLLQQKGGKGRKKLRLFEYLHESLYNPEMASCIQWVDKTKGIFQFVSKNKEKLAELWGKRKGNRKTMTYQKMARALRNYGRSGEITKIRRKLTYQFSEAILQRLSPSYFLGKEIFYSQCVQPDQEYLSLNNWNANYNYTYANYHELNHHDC
In short: as §1

ELF4 = ELF4 (Homo sapiens, UniProt Q99607 1-663); conditions: protein: recombinant; tags: N-terminal GST; dsDNA, one strand shown
In short: as §1

ELK4 = target: T9, ELK4 (Homo sapiens, UniProt P28324-2 1-405); conditions: protein: recombinant; tags: N-terminal GST; dsDNA, one strand shown
T9 sequence: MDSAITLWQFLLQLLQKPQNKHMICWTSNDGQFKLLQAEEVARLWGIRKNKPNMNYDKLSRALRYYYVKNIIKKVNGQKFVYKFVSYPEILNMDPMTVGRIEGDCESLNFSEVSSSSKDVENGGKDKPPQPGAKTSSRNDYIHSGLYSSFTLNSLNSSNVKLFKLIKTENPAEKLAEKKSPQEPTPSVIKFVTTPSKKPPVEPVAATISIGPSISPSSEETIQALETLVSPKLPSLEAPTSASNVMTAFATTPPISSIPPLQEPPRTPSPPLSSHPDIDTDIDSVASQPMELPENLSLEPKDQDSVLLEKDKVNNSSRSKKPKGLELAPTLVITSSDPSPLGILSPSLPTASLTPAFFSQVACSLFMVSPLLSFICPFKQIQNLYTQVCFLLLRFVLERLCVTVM
In short: as §1

ETV2 = target: T10, ETV2 (Homo sapiens, UniProt O00321 1-342); conditions: protein: recombinant; tags: N-terminal GST; dsDNA, one strand shown
T10 sequence: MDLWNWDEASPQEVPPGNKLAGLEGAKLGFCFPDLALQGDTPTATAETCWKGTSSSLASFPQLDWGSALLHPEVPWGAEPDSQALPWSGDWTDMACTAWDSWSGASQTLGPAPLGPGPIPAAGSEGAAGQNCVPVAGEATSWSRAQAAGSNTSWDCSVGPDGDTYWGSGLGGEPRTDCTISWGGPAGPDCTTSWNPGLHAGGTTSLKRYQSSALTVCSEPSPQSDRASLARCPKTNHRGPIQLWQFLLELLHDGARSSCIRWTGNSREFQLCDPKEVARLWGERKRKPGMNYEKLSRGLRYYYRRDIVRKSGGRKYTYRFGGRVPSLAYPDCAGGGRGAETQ
In short: as §1

ELF3 = target: T11, ELF3 (Homo sapiens, UniProt P78545 1-371); conditions: protein: recombinant; tags: N-terminal GST; dsDNA, one strand shown
T11 sequence: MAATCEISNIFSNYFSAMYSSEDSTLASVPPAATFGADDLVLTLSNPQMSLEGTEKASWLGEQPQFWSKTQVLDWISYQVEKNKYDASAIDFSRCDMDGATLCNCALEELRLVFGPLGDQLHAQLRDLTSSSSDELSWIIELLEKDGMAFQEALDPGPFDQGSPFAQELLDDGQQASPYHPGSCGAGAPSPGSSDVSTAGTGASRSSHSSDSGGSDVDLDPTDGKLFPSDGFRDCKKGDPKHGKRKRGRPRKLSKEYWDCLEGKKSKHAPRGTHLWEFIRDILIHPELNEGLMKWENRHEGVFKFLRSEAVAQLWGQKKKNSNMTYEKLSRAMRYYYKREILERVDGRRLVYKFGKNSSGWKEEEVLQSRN
In short: as §1

CRX = CRX (Homo sapiens, UniProt O43186 1-299); conditions: protein: recombinant; tags: N-terminal GST; dsDNA, one strand shown
In short: as §1

ETV1 = ETV1 (Homo sapiens, UniProt P50549 1-477); conditions: protein: recombinant; tags: N-terminal GST; dsDNA, one strand shown
In short: as §1

Sequence of ELF4 (Q99607 whole entry): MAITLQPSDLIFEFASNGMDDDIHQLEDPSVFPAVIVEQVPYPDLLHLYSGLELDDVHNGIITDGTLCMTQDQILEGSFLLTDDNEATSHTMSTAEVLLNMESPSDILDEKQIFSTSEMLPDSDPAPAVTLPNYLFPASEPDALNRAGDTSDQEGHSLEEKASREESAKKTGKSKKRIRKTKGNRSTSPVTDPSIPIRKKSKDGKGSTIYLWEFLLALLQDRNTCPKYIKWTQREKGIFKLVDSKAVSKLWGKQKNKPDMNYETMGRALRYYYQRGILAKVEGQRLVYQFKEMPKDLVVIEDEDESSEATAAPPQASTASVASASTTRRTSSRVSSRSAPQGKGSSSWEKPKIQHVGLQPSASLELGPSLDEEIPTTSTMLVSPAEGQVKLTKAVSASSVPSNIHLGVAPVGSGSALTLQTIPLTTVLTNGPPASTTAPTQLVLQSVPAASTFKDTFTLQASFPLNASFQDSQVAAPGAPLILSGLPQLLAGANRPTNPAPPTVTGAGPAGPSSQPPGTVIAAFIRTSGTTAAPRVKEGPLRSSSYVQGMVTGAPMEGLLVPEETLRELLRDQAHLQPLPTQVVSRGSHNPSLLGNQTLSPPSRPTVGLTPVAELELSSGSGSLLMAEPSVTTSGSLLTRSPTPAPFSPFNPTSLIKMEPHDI
Sequence of ELF1 (P32519 whole entry): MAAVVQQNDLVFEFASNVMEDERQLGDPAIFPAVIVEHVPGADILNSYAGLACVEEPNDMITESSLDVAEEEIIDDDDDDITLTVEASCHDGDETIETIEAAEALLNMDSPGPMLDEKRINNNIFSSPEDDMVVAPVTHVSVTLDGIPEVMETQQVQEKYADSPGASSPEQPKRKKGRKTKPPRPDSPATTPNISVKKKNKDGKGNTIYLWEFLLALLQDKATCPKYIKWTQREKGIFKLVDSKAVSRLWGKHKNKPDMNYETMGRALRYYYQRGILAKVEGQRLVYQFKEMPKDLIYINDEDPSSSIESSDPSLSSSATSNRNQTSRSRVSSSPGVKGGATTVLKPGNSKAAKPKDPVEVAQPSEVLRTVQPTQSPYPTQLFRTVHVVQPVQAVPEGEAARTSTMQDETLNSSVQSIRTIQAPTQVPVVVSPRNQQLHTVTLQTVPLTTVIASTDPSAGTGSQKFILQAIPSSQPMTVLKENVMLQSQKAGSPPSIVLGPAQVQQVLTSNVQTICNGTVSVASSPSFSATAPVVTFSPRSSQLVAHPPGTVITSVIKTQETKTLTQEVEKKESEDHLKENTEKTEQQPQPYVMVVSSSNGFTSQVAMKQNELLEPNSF
Sequence of HSF1 (Q00613 whole entry): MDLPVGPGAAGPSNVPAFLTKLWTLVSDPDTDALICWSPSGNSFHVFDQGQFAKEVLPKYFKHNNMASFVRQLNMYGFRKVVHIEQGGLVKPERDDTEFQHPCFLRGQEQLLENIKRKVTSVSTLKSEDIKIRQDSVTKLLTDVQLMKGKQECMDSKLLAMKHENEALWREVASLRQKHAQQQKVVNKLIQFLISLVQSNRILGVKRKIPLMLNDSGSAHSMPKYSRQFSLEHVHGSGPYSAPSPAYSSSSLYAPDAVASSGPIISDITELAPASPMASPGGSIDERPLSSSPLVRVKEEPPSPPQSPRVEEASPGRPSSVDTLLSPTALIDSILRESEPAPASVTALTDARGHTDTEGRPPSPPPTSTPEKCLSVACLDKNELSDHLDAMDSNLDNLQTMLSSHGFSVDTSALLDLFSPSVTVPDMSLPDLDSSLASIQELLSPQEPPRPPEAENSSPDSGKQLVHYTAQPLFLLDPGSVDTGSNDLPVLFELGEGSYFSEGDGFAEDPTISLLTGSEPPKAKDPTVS
Sequence of ETV1 (P50549 whole entry): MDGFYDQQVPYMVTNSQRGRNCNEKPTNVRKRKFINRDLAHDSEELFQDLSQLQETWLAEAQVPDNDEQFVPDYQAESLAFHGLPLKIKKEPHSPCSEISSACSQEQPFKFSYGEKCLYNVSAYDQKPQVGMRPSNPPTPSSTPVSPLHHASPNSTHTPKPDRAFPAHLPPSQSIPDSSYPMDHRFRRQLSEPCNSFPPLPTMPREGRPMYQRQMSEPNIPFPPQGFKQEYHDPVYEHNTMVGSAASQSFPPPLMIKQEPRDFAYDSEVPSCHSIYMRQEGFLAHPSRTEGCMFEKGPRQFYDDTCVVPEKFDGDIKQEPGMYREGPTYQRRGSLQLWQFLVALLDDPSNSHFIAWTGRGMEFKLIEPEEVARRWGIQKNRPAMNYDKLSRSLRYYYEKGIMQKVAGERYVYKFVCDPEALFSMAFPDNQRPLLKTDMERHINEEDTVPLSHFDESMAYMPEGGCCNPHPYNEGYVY
Sequence of SPIB (Q01892 whole entry): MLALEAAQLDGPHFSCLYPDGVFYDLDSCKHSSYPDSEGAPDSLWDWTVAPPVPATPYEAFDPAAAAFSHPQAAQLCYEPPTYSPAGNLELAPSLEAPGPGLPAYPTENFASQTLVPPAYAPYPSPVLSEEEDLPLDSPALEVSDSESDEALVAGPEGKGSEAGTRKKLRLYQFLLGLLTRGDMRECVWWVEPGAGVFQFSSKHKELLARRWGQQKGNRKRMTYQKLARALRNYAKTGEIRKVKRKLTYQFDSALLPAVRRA
Sequence of CRX (O43186 whole entry): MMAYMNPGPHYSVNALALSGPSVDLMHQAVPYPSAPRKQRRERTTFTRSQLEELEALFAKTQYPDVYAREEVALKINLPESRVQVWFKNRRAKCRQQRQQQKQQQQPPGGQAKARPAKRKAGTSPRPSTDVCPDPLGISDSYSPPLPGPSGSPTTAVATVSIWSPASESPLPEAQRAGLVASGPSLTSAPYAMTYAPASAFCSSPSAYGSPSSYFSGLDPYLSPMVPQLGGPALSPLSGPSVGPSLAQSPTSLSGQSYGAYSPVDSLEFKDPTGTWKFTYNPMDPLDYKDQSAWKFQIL
Sequence of ETV5 (P41161 whole entry): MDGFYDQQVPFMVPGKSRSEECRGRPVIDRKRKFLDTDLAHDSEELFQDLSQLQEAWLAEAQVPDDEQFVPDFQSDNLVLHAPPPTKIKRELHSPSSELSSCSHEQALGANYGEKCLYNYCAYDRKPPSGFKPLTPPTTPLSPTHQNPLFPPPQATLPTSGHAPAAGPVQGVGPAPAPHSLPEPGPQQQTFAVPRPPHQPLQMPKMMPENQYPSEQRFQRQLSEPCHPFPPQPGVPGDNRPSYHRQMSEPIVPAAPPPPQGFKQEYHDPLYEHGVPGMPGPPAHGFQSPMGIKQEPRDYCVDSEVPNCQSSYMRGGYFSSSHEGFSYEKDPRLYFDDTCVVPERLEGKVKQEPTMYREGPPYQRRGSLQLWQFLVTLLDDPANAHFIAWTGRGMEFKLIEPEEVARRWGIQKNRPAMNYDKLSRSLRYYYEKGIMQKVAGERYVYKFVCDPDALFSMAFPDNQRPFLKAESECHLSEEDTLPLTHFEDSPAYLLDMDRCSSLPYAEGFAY

GCCGAT was tested, and the binding signal (FLI1) was 1.14 fold enrichment (6-mer frequency, TF over GST control), the binding signal (ELK1) was 1.09 fold enrichment (6-mer frequency, TF over GST control) and the binding signal (GABPA) was 1.21 fold enrichment (6-mer frequency, TF over GST control). For the same sequence, the binding signal (ERG) was 1.03 fold enrichment (6-mer frequency, TF over GST control), the binding signal (ELF1) was 1.03 fold enrichment (6-mer frequency, TF over GST control) and the binding signal (EHF) was 1.01 fold enrichment (6-mer frequency, TF over GST control). For the same sequence, the binding signal (SPI1) was 1.12 fold enrichment (6-mer frequency, TF over GST control), the binding signal (SPIB) was 1.07 fold enrichment (6-mer frequency, TF over GST control) and the binding signal (ELK3) was 1.08 fold enrichment (6-mer frequency, TF over GST control). The binding signal (FEV) was 1.11 fold enrichment (6-mer frequency, TF over GST control), the binding signal (ETV5) was 1.11 fold enrichment (6-mer frequency, TF over GST control) and the binding signal (HSF1) was 1.13 fold enrichment (6-mer frequency, TF over GST control). The binding signal (SPIC) was 1.03 fold enrichment (6-mer frequency, TF over GST control), the binding signal (ELF4) was 1.16 fold enrichment (6-mer frequency, TF over GST control) and the binding signal (ELK4) was 1.13 fold enrichment (6-mer frequency, TF over GST control). The binding signal (ETV2) was 1.13 fold enrichment (6-mer frequency, TF over GST control), the binding signal (ELF3) was 1.02 fold enrichment (6-mer frequency, TF over GST control) and the binding signal (CRX) was 1.46 fold enrichment (6-mer frequency, TF over GST control). For the same sequence, the binding signal (ETV1) was 1.07 fold enrichment (6-mer frequency, TF over GST control).
